# Experiments:
# Assay in all cases: DAPPL (digital affinity profiling via proximity ligation, sequencing); 10 mM Tris-HCl pH 7.5, 50 mM NaCl, 1 mM DTT, 4% glycerol, room temperature, 30 min; GST-TFs on glutathione beads, 16-mer random dsDNA library, 0.1% formaldehyde crosslink after washing; high values mean tight binding
# FLI1 = target: T1, FLI1 (Homo sapiens, UniProt Q01543 1-452); conditions: protein: recombinant; tags: N-terminal GST; dsDNA, one strand shown
# T1 sequence: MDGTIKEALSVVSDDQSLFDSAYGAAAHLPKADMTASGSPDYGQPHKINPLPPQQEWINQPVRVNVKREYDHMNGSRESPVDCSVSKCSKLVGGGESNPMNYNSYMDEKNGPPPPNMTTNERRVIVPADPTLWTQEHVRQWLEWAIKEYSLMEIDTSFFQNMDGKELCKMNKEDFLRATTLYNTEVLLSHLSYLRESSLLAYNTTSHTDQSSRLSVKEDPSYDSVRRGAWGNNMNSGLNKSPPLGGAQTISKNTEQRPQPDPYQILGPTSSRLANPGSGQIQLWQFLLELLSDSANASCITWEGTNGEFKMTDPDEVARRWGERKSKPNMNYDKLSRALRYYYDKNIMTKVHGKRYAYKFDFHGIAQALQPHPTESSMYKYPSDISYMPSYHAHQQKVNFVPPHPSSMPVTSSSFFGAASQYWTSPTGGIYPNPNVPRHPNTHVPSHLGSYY
# Summary of the method: (§1)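 A tag-only sample was pooled with DNA-barcoded human transcription factors that had been expressed in yeast as GST fusions and captured on glutathione beads. The pools were incubated for 30 min at room temperature with 200 nmole of a random double-stranded 16-mer DNA library in Tris/NaCl/DTT/glycerol buffer, then washed, crosslinked with 0.1% formaldehyde, proximity-ligated (BsaI/T4 ligase, 1 h, 37 °C), PCR-amplified and sequenced on an Illumina NextSeq500. Binding signal is each hexamer's read frequency for a factor divided by its frequency for the tag-only sample.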
# ELK1 = target: T2, ELK1 (Homo sapiens, UniProt P19419 1-428); conditions: protein: recombinant; tags: N-terminal GST; dsDNA, one strand shown
# T2 sequence: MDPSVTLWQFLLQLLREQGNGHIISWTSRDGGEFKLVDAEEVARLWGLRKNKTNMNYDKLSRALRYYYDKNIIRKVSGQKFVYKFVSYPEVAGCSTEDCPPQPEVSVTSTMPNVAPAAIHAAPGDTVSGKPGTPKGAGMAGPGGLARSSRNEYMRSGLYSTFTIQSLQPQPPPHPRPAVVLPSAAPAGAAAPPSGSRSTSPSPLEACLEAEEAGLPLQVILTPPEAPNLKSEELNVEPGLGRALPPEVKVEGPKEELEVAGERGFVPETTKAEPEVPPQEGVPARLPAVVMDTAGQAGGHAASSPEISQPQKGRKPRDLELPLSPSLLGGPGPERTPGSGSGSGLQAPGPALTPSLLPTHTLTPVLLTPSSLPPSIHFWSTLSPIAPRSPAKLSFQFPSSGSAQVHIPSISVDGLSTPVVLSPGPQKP
# Summary of the method: as §1
# GABPA = target: T3, GABPA (Homo sapiens, UniProt Q06546 1-454); conditions: protein: recombinant; tags: N-terminal GST; dsDNA, one strand shown
# T3 sequence: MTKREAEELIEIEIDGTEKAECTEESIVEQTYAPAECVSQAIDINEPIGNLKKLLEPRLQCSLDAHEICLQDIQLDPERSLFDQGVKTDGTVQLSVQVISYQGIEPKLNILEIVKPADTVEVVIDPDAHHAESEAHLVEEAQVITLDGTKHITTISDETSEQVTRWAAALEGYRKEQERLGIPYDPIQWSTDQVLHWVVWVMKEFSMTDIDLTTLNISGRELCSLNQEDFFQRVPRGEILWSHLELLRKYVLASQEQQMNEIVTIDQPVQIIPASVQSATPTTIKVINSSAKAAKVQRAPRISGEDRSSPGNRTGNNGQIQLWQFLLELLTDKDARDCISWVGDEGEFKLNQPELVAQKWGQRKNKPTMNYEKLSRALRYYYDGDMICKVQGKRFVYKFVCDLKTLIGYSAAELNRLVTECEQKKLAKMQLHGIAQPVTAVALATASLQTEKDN
# Summary of the method: as §1
# ERG = target: T4, ERG (Homo sapiens, UniProt P11308 1-479); conditions: protein: recombinant; tags: N-terminal GST; dsDNA, one strand shown
# T4 sequence: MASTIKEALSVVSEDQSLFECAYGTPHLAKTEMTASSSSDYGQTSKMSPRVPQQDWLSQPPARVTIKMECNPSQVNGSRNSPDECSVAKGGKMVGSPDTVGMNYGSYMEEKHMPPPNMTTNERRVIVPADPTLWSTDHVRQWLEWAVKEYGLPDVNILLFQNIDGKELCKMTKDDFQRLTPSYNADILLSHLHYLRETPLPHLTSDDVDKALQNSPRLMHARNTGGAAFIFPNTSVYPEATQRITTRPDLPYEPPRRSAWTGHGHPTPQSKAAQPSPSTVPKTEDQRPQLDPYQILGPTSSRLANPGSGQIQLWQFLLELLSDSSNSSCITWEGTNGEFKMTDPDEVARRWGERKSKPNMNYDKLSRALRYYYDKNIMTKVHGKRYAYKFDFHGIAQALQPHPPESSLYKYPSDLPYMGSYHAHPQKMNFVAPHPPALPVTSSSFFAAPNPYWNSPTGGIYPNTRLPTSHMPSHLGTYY
# Summary of the method: as §1
# ELF1 = ELF1 (Homo sapiens, UniProt P32519 1-619); conditions: protein: recombinant; tags: N-terminal GST; dsDNA, one strand shown
# Summary of the method: as §1
# EHF = target: T5, EHF (Homo sapiens, UniProt Q9NZC4 1-300); conditions: protein: recombinant; tags: N-terminal GST; dsDNA, one strand shown
# T5 sequence: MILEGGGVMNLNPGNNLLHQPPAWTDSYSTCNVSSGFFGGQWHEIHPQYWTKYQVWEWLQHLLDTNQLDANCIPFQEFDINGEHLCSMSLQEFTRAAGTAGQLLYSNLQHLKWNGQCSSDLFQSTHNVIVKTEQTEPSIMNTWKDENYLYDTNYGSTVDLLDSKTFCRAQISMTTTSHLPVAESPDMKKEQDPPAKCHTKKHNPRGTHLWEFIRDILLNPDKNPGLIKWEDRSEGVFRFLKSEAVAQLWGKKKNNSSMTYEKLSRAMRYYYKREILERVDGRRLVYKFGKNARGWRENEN
# Summary of the method: as §1
# SPIB = SPIB (Homo sapiens, UniProt Q01892 1-262); conditions: protein: recombinant; tags: N-terminal GST; dsDNA, one strand shown
# Summary of the method: as §1
# ELK3 = target: T6, ELK3 (Homo sapiens, UniProt P41970 1-407); conditions: protein: recombinant; tags: N-terminal GST; dsDNA, one strand shown
# T6 sequence: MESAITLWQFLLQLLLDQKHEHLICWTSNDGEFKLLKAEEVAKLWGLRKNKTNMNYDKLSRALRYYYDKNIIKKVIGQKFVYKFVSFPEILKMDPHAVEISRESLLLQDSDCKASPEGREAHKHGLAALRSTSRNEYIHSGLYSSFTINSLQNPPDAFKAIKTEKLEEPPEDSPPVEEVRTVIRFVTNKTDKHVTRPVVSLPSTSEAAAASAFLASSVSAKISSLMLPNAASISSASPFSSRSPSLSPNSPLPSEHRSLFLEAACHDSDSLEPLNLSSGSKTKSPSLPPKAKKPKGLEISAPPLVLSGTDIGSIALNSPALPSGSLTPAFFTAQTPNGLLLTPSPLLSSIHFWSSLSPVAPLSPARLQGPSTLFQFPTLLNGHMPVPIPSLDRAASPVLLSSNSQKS
# Summary of the method: as §1
# FEV = target: T7, FEV (Homo sapiens, UniProt Q99581 1-238); conditions: protein: recombinant; tags: N-terminal GST; dsDNA, one strand shown
# T7 sequence: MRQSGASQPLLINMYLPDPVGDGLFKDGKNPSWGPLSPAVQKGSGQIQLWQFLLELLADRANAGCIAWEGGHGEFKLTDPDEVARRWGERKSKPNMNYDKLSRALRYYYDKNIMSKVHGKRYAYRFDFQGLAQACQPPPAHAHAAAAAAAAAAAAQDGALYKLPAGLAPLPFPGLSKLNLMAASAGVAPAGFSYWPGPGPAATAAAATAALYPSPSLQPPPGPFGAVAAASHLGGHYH
# Summary of the method: as §1
# ETV5 = ETV5 (Homo sapiens, UniProt P41161 1-510); conditions: protein: recombinant; tags: N-terminal GST; dsDNA, one strand shown
# Summary of the method: as §1
# HSF1 = HSF1 (Homo sapiens, UniProt Q00613 1-529); conditions: protein: recombinant; tags: N-terminal GST; chain copies: 3; dsDNA, one strand shown
# Summary of the method: as §1
# SPIC = target: T8, SPIC (Homo sapiens, UniProt Q8N5J4 1-248); conditions: protein: recombinant; tags: N-terminal GST; dsDNA, one strand shown
# T8 sequence: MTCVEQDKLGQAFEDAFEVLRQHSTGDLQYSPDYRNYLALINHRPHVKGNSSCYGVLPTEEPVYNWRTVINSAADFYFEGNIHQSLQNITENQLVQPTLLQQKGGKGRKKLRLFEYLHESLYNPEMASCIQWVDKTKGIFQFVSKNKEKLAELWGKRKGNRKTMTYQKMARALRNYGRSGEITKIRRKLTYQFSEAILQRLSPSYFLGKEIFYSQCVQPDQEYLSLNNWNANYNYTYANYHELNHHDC
# Summary of the method: as §1
# ELF4 = ELF4 (Homo sapiens, UniProt Q99607 1-663); conditions: protein: recombinant; tags: N-terminal GST; dsDNA, one strand shown
# Summary of the method: as §1
# ELK4 = target: T9, ELK4 (Homo sapiens, UniProt P28324-2 1-405); conditions: protein: recombinant; tags: N-terminal GST; dsDNA, one strand shown
# T9 sequence: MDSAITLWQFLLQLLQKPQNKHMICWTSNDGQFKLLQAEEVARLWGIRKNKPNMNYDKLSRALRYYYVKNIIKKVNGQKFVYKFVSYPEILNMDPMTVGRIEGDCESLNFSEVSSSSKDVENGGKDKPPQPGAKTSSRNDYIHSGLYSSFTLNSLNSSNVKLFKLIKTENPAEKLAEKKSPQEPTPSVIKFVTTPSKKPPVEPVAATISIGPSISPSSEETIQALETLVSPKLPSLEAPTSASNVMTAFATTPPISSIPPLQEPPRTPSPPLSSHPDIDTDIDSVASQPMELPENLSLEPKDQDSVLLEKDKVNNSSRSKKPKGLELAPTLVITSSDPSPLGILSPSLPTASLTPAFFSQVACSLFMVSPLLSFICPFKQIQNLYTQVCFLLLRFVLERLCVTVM
# Summary of the method: as §1
# ETV2 = target: T10, ETV2 (Homo sapiens, UniProt O00321 1-342); conditions: protein: recombinant; tags: N-terminal GST; dsDNA, one strand shown
# T10 sequence: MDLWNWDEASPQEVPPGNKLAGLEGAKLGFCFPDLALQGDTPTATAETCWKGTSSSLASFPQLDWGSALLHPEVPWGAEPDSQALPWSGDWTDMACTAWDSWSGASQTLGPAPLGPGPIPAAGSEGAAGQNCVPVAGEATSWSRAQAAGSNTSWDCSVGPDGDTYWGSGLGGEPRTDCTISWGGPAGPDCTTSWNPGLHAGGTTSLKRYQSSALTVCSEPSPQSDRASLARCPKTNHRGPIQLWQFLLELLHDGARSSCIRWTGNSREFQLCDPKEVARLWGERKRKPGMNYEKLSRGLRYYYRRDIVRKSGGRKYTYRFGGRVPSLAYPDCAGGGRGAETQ
# Summary of the method: as §1
# ELF3 = target: T11, ELF3 (Homo sapiens, UniProt P78545 1-371); conditions: protein: recombinant; tags: N-terminal GST; dsDNA, one strand shown
# T11 sequence: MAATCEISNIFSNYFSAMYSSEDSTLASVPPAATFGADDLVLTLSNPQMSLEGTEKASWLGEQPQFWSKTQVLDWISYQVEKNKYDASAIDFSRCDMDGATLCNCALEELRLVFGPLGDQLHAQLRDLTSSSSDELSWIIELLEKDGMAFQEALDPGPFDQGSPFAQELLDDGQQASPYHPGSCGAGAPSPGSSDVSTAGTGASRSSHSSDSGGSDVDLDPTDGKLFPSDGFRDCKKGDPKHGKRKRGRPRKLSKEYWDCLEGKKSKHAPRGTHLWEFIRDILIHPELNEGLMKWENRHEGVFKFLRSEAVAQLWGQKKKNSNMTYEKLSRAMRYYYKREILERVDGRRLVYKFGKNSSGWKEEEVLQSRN
# Summary of the method: as §1
# CRX = CRX (Homo sapiens, UniProt O43186 1-299); conditions: protein: recombinant; tags: N-terminal GST; dsDNA, one strand shown
# Summary of the method: as §1
# ETV1 = ETV1 (Homo sapiens, UniProt P50549 1-477); conditions: protein: recombinant; tags: N-terminal GST; dsDNA, one strand shown
# Summary of the method: as §1
# CRX, sequence (O43186 whole entry): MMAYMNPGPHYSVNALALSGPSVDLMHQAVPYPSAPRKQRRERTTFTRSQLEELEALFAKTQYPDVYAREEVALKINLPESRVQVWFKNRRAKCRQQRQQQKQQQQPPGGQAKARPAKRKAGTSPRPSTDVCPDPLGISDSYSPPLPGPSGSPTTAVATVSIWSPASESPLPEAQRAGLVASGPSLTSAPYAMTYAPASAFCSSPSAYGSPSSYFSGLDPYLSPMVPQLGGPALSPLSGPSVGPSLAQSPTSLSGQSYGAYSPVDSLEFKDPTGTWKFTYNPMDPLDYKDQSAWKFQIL
# ELF1, sequence (P32519 whole entry): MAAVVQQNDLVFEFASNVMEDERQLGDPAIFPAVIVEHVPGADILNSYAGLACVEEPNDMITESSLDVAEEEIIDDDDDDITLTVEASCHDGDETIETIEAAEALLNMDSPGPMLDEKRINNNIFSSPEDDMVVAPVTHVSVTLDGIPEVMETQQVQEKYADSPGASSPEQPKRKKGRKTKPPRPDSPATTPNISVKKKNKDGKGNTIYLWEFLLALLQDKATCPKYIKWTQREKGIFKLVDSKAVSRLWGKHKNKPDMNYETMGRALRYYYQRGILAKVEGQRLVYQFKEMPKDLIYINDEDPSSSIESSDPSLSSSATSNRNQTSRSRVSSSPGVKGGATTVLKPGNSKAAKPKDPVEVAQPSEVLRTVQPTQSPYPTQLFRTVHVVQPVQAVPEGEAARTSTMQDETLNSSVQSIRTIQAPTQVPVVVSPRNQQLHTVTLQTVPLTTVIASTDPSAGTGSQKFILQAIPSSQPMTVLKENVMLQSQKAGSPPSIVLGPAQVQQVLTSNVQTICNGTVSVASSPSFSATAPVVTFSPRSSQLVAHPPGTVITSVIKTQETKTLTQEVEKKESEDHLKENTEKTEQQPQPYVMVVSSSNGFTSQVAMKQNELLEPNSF
# SPIB, sequence (Q01892 whole entry): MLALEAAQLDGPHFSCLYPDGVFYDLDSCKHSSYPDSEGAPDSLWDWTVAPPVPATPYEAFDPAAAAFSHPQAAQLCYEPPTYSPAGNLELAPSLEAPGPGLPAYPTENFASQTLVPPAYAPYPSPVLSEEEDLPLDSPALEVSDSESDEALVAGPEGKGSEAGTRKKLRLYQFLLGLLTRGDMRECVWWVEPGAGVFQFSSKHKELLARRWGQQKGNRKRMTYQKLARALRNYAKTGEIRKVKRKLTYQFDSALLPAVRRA
# ETV1, sequence (P50549 whole entry): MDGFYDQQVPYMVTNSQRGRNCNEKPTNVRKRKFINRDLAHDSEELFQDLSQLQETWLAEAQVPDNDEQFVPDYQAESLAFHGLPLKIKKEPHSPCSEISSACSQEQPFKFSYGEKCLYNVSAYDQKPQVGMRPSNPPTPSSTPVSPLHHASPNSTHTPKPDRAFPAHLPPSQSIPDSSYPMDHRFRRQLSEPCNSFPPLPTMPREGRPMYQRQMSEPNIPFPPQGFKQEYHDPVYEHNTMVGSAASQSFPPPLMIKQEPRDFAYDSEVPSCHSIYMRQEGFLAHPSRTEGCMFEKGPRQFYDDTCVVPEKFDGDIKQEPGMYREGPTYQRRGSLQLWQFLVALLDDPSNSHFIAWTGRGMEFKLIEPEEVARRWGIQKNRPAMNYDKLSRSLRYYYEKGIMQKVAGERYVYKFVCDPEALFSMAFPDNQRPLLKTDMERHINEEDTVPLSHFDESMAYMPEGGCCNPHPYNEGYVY
# ETV5, sequence (P41161 whole entry): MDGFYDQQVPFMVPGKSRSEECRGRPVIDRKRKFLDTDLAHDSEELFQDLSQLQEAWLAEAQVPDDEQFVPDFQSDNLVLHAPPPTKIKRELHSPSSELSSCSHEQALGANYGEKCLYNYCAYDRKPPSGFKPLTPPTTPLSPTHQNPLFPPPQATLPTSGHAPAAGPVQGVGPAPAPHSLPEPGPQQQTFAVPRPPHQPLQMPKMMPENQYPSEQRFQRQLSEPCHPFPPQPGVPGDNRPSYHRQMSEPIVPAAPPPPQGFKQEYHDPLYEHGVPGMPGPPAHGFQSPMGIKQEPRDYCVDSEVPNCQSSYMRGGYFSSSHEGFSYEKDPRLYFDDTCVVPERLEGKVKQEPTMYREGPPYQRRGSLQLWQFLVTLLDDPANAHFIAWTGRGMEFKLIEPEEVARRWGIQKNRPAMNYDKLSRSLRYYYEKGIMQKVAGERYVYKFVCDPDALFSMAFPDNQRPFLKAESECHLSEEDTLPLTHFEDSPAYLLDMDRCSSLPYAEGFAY
# HSF1, sequence (Q00613 whole entry): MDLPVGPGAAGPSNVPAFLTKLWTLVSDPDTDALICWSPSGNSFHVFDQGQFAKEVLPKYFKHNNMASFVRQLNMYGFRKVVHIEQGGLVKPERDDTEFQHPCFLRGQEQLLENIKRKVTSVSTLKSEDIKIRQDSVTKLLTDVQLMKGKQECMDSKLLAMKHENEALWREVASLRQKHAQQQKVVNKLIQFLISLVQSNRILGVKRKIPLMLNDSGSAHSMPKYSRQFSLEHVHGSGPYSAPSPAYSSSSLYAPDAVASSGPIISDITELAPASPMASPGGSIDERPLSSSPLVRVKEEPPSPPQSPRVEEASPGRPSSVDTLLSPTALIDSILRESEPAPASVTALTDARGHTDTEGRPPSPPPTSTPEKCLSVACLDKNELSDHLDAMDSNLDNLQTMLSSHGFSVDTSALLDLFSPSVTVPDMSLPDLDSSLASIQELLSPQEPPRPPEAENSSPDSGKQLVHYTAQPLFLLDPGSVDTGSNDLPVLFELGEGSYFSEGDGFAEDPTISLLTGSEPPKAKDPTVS
# ELF4, sequence (Q99607 whole entry): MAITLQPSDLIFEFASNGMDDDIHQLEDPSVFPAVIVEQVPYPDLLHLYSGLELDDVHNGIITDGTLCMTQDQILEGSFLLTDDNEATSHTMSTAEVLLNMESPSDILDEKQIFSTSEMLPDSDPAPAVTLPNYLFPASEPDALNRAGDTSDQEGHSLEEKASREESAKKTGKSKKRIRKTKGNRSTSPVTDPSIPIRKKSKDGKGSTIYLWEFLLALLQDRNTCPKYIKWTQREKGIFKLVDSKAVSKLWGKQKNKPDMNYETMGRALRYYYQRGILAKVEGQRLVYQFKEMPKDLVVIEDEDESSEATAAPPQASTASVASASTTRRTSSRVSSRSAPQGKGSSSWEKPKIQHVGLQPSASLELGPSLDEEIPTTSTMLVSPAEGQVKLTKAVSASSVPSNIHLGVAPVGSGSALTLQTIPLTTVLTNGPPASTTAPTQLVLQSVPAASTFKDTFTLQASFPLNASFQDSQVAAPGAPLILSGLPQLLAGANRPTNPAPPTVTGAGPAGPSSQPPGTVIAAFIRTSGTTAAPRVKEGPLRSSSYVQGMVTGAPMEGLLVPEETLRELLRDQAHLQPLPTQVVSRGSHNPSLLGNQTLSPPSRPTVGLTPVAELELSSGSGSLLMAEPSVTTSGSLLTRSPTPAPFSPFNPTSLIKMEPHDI
sequence,measurement,setting,value
TACCTG,binding signal,FLI1,"1.13 fold enrichment (6-mer frequency, TF over GST control)"
same,binding signal,ELK1,"1.21 fold enrichment (6-mer frequency, TF over GST control)"
same,binding signal,GABPA,"1.12 fold enrichment (6-mer frequency, TF over GST control)"
same,binding signal,ERG,"1.17 fold enrichment (6-mer frequency, TF over GST control)"
same,binding signal,ELF1,"1.09 fold enrichment (6-mer frequency, TF over GST control)"
same,binding signal,EHF,"1.16 fold enrichment (6-mer frequency, TF over GST control)"
same,binding signal,SPIB,"1.25 fold enrichment (6-mer frequency, TF over GST control)"
same,binding signal,ELK3,"1.15 fold enrichment (6-mer frequency, TF over GST control)"
same,binding signal,FEV,"1.11 fold enrichment (6-mer frequency, TF over GST control)"
same,binding signal,ETV5,"1.19 fold enrichment (6-mer frequency, TF over GST control)"
same,binding signal,HSF1,"1.04 fold enrichment (6-mer frequency, TF over GST control)"
same,binding signal,SPIC,"1.04 fold enrichment (6-mer frequency, TF over GST control)"
same,binding signal,ELF4,"1.14 fold enrichment (6-mer frequency, TF over GST control)"
same,binding signal,ELK4,"1.07 fold enrichment (6-mer frequency, TF over GST control)"
same,binding signal,ETV2,"1.14 fold enrichment (6-mer frequency, TF over GST control)"
same,binding signal,ELF3,"1.15 fold enrichment (6-mer frequency, TF over GST control)"
same,binding signal,CRX,"1.11 fold enrichment (6-mer frequency, TF over GST control)"
same,binding signal,ETV1,"1.27 fold enrichment (6-mer frequency, TF over GST control)"

# Source: article PMC7862700, “An all-to-all approach to the identification of sequence-specific readers for epigenetic DNA modifications on cytosine”
